Compound activity: PubChem BioAssay, several laboratories
Compounds with a hit are over-represented: about 4.7% of the library has one in this group of screens.
tim10-1 inh: tim10-1 yeast growth inhibition; S. cerevisiae tim10-1 ts strain growth, BacTiter-Glo, 24 h; inhibition, % at 20 µM; actives 2.2% (n = 330,000);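 active = inhibition of at least 40%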;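 also: mutant grown at 25 °C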
ATG4B inh: blocks human ATG4B protease cleavage of LC3 substrate | inhibition, % at 8.33 µM | actives 0.51% (n = 340,000) | Q9Y4P1 | ATG4B cleavage of LC3-PLA2, NBD-HPC fluorescence, 1 h; in the data active = inhibition above about 40%
Target sequence (Q9Y4P1 whole entry, looked up): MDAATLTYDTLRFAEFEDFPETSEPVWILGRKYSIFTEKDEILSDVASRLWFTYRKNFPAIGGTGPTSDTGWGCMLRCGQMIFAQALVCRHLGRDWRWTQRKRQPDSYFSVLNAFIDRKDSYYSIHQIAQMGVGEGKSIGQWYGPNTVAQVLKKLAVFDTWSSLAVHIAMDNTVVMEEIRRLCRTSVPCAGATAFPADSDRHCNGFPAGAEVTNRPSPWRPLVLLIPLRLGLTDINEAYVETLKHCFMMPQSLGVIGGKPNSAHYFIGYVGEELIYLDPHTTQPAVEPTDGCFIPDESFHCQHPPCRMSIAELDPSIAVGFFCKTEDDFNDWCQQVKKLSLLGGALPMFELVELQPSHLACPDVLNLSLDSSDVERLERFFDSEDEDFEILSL
SKKanGAS inh: SKKanGAS growth inhibition; S. pyogenes SKKanGAS, kanamycin growth, BacTiter-Glo, 6 h; actives 1.3% (n = 300,000); inhibition, % at 7.5 µM;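 active = mean replicate score, as percent of positive control median, at least 50; inconclusive = mean below 50 but one replicate at or above 50; inactive = mean and every replicate below 50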;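 also: strain carries kanamycin resistance gene driven by streptokinase promoter and grows in 40 µg/ml kanamycin; loss of luminescence reflects streptokinase promoter inhibition or plain growth inhibition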
PfHsp90 set2: inhibits growth of yeast expressing Plasmodium falciparum Hsp90 | S. cerevisiae expressing PfHsp90, BacTiter-Glo ATP, 48 h; yeast lacking PDR1 and PDR3 efflux regulators | inhibition, % at 9.4 µM | actives 0.32% (n = 310,000) | AID 504621;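 active = every replicate shows inhibition above about 80%, whatever the replicate mean, limit read from the data; inconclusive = mean inhibition reaches the set limit but some replicate falls short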
tim23-1 inh: growth inhibitors of tim23-1 mutant yeast; inhibition, % at 20 µM; S. cerevisiae tim23-1 growth, BacTiter-Glo luminescence, 24 h; AID 463212; actives 1.3% (n = 330,000);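 active = growth inhibition of the mutant yeast at or above 50%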;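 also: temperature-sensitive mutant grown at 25 °C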
TIM10 inh: TIM10 yeast growth inhibition | S. cerevisiae TIM10 strain growth, BacTiter-Glo luminescence, 24 h | inhibition, % at 10 µM | actives 1.4% (n = 330,000);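 active = inhibition of 40% or more at the single tested concentration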;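 also: wild-type TIM10 isogenic control strain grown at permissive 25 °C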
ATG4B conf: ATG4B (human) inhibition, single-dose confirmed. shares compounds with ATG4B inh. ATG4B protease fluorescent substrate cleavage assay. actives 92% (n = 320). inhibition, % at 8.33 µM; in the data active = inhibition above about 39%
PLA2 counter: PLA2 (human) inhibition in ATG4B counter-screen; purified PLA2, NBD-C6-HPC fluorescence, 45 min; inhibition, % at 8.33 µM; actives 66% (n = 1,600); shares compounds with ATG4B inh; in the data active = inhibition above about 50%
Target sequence (P04054 whole entry, looked up): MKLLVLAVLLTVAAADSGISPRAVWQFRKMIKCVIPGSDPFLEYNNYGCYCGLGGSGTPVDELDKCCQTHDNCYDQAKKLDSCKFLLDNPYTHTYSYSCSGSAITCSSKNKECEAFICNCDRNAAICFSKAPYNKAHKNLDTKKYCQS
Of the large screens only hits and unclear results are named; the others gave an inactive call (follow-up assays come after a bar, where shown).

O=C1NN(c2ccc(F)c(Cl)c2)C(=O)/C1=C\c1cccc(OC(=O)c2cccs2)c1	ATG4B inh 60.2 | PLA2 counter 57.4
CC(NC(=O)c1ccc(N(C)C)c([N+](=O)[O-])c1)c1ccc(-n2ccnc2)cc1 (stereo unspecified)	none
NC(=O)C1Cc2ccccc2CN1C(=O)c1nn(Cc2ccccc2)c(=O)c2ccccc12 (stereo unspecified)	ATG4B inh 40.9 (no result: SKKanGAS inh) | PLA2 counter 61.0
CCC(C)(C(=O)Nc1ccccc1C)N(C(=O)CNC(C)=O)c1ccccc1C (stereo unspecified)	none
Cc1nn(Cc2c(F)c(F)c(F)c(F)c2F)c(C)c1NC(=O)c1ccc(COc2ccc(F)cc2)o1	ATG4B inh 66.8 | PLA2 counter 67.9
CC(C)COC(=O)NCC12C=CC(O1)C1C(=O)N(c3ccc(Cl)cc3)C(=O)C12 (stereo unspecified)	none (no result: PfHsp90 set2)
COc1ccc(S(=O)(=O)N2CCCCC2)cc1NC(=S)Nc1cccc(Cl)c1C	ATG4B inh 71.4 | PLA2 counter 73.0
COc1ccc2[nH]c3c(c2c1)CCN1C(=O)C(CC(=O)NCC24CC5CC(CC(C5)C2)C4)C[C@H](C(=O)N(C(C)C)C(C)C)[C@@]31C (stereo partly specified)	none (no result: ATG4B inh, SKKanGAS inh)
CC(C)(C)c1ccc(OC(=O)c2ccccc2)cc1	ATG4B inh 68 | PLA2 counter 64
CC(=O)c1cccc(NC(=O)NC2CCCc3ccccc32)c1 (stereo unspecified)	ATG4B inh 52.6 | PLA2 counter 66.9
Cc1cccc(C)c1OCc1cc(C(=O)N2CCCCCCC2)no1	ATG4B inh 40 | PLA2 counter 50
CN(CC(=O)Nc1ccc(C#N)cc1)CC(=O)Nc1ccc(N2CCOCC2)cc1	ATG4B inh 41 | PLA2 counter inactive
CCN1CCCC1CNC(=O)c1cc2c(C)nc3ccccc3c2o1 (stereo unspecified)	none
COc1ccc(Nc2cc(C(=O)N3CCc4ccccc4C3)c3ccccc3n2)c(OC)c1	ATG4B inh 67.7 | PLA2 counter 81.5
CCC(C)c1ccccc1NC(=O)COC(=O)c1ccc2[nH]c3c(c2c1)CCCC3 (stereo unspecified)	ATG4B inh 41.7 | PLA2 counter 56.9
Cc1ccccc1S(=O)(=O)N1[C@@H](c2ccccc2)C(C(=O)O)=CC[C@H]1c1ccc(Cl)cc1	none (no result: SKKanGAS inh)
COc1ccc(OCCN2C(=O)c3ccccc3C2=O)cc1	none
Cc1cc(C(=O)C(C)OC(=O)C2=NNC(=O)CC2)c(C)n1-c1ccc(OC(F)F)cc1 (stereo unspecified)	none
O=C(O)c1ccccc1C(=O)Nc1nc(-c2ccc3ccccc3c2)cs1	ATG4B inh 83 | PLA2 counter 84
O=C(Nc1ccc(Cl)cc1)Nc1ccccc1CC[N+](=O)[O-]	ATG4B inh 65.1 | PLA2 counter 70.8
CCOC(=O)C1CCCN(C(=O)c2ccc3c(=O)n(Cc4ccccc4OC)c(=S)[nH]c3c2)C1 (stereo unspecified)	ATG4B inh 51 | ATG4B conf 74 | PLA2 counter inactive
C#CCOCCOCCOCCNc1nc(N2CCN(C(=O)[C@H](CCCCN)n3cc(CN)nn3)CC2)nc(N2CCN(C(=O)[C@H](CCCCN)n3cc(CN)nn3)CC2)n1	none (no result: SKKanGAS inh)
CC/C=C\C/C=C\C/C=C\CCCCCCCC(=O)O	ATG4B inh 46 (no result: SKKanGAS inh) | ATG4B conf 63 | PLA2 counter inactive
O=C(Nc1ccccn1)c1cccnc1	none
O=C(CCc1ccc(S(=O)(=O)N2CCOCC2)cc1)Nc1cc(Cl)ccc1N1CCOCC1	none
CC(=O)O[C@@H]1[C@@H](O)[C@@H](O)[C@H](Oc2c(-c3ccc(O)cc3)oc3c(CC=C(C)C)c(O)cc(O)c3c2=O)O[C@H]1C	none (no result: PfHsp90 set2)
O=c1[nH]c2cc(Cl)ccc2n(CCNc2ncc(C(F)(F)F)cc2Cl)c1=O	none
Cc1nn(Cc2c(Cl)cccc2Cl)c(C)c1NC(=O)CCCn1nc([N+](=O)[O-])c(Cl)c1C	ATG4B inh 45.6 | ATG4B conf 70.0 | PLA2 counter inactive
CC(C)N=C1SCC(C)(/C=N/O)S1 (stereo unspecified)	none
Cc1sc2nc(C(C)C)nc(SCC(=O)N3c4ccccc4CC3C)c2c1C (stereo unspecified)	ATG4B inh 75 | PLA2 counter 77
CSCc1c(C(=O)N2CCCc3ccccc32)oc2ccccc12	ATG4B inh 61 (no result: SKKanGAS inh) | PLA2 counter 78
Cc1cccc(C)c1OCc1nnc(SCC(=O)NCc2ccccc2)o1	none
NC(=O)c1ccc(CSc2nc3ccccc3s2)cc1	ATG4B inh 51 | PLA2 counter 59
N#CCOC(=O)[C@H](Cc1c[nH]c2ccccc12)NS(=O)(=O)c1ccc(Cl)cc1	ATG4B inh 57.0 | PLA2 counter 67.1
Cc1ccc(-c2nnc(SCc3ccccc3F)o2)cc1	ATG4B inh 48 | ATG4B conf 69 | PLA2 counter inactive
COc1ccc(CNC(=O)c2cc(-c3ccncc3)nc3c(C)cc(C)cc23)cc1OC	none (no result: PfHsp90 set2)
COC(=O)c1cc(C)nc2c1C(=O)C(=O)C=C2N1CCOCC1	ATG4B inh 75.2 | ATG4B conf inactive | PLA2 counter inactive
Cc1ccc(NC2CCCN(C(=O)CSc3ccccn3)C2)cc1C (stereo unspecified)	none
COc1cc(/C=C/C(=O)OCc2c(C)noc2C)ccc1OC(F)F	none
CCOC(=O)CSc1nc(C(C)C)nc2sc(C)c(C)c12	ATG4B inh 62 | PLA2 counter 59
O=C(c1ccc(OC2CCN(Cc3ccc(C(F)(F)F)cc3)CC2)cc1)N1CCCCC1	ATG4B inh 41 | PLA2 counter 51
C/C(=N\NC(=O)c1ccccc1)c1c(C)[nH]n(-c2ccccc2)c1=O	none
CC1CCN(CC(=O)Nc2ccc(S(=O)(=O)N3CCC(C)CC3)cc2)CC1	none
O=C(O)C(Cc1ccccc1)N=Cc1c(O)c2ccccc2oc1=O (stereo unspecified)	none
O=C(O)c1ccccc1-c1ccc(/C=C/c2cc(C(F)(F)F)[nH]c(=O)n2)o1	none
Cc1nc(-c2ccc(S(=O)(=O)Nc3ccc(S(N)(=O)=O)cc3)cc2)co1	none
c1ccc(CSc2nnc(-c3cccs3)n2Cc2ccco2)cc1	ATG4B inh 58.5 (no result: PfHsp90 set2) | PLA2 counter 60.0
CCn1nnnc1Oc1ccc(Cl)cc1	none
Cc1ccc(C(=O)O/N=C2\CCCc3ccccc32)cc1	ATG4B inh 42.6 (no result: PfHsp90 set2) | ATG4B conf 57.8 | PLA2 counter inactive
O=c1c2ccccc2nc(SCc2nnc(-c3ccccc3)o2)n1-c1ccc(F)cc1F	ATG4B inh 62.1 | PLA2 counter 69.4
